Data taken from PubChem BioAssay AID1578 (Sanford-Burnham Center for Chemical Genomics, 2009).
The campaign covered roughly 290,000 compounds. About 3,000 (1%) were called active. For the sample, actives were picked, then their nearest neighbours and some compounds at random. Values without a mark were called inactive. Cut-off read from the data, not from the text of the source: active = inhibition mostly above about 36% (no sharp cut-off); inactive = mostly below about 34%.

Assay: inhibition of NOD1-driven NF-kB reporter – cell-based, luminescence, uHTS, primary screen (AID 1578);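 note: HEK-293T reporter cells stimulated with the NOD1 agonist gamma-tri-DAP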
Settings: NOD1-driven NF-kB luciferase reporter cells, at 4 µM, active compounds read high

Row | SMILES | inhibition
1 | O=C(O)COc1ccccc1C(Nc1cccnc1)c1cc(Cl)c2cccnc2c1O (stereo not drawn) | -3.2%
2 | CCOc1ccc(N2CC(C(=O)Nc3nnc(C4CCCCC4)s3)CC2=O)cc1 (stereo not drawn) | -28.2%
3 | CCOc1ccc(NS(=O)(=O)c2ccc(NC(=O)C3CC3)cc2)cc1 | 23.9%
4 | COc1ccccc1-c1noc(CCCC(=O)N2CCOCC2)n1 | -3.7%
5 | O=C(CCN1C(=O)C2CC=C(Cl)CC2C1=O)NC1CCCCC1 (stereo not drawn) | -1.2%
6 | O=C(CN1CCCC1)Nc1nnc(-c2cccs2)s1 | 74.9% (active)
7 | COc1cc(CNc2cccc3[nH]c(C(F)(F)F)nc23)cc(OC)c1 | 33% (active)
8 | CC(=O)C1=C(C)NC(C)=C(C(C)=O)C1c1ccccc1 | -20.8%
9 | CC1CCCN(c2nc3ccccc3nc2C(C#N)S(=O)(=O)c2ccccc2)C1 (stereo not drawn) | 102% (active)
10 | CCC(=O)c1c[nH]c(C(=O)N2CCOCC2)c1 | -10.3%
11 | COc1ccc(C(=O)CC(=O)c2ccc(OC)cc2)cc1 | -23.3%
12 | CCN(C(=O)COC(=O)/C=C/c1cccc(Br)c1)C1CCS(=O)(=O)C1 (stereo not drawn) | -18.9%
13 | O=S(=O)(/N=C(/NC(=S)Nc1ccccc1)c1ccccc1)c1ccc(Cl)cc1 | -32.1%
14 | CCOC(=O)c1c(C)[nH]c(C(=O)O)c1C | 7.9%
15 | CN(C(=O)c1ccccc1C(=O)OCC(=O)NC(=O)NC(C)(C)C)C1CCCCC1 | -11.4%
16 | COc1ccc(NC(=O)Cn2ncc(Cl)c(Cl)c2=O)cc1S(=O)(=O)N1CCOCC1 | 43.5%
17 | COc1ccc(-c2csc(NC(=O)c3cccs3)c2C(=O)O)cc1OC | -46.6%
18 | O=C(Nc1nc2ccccc2[nH]1)c1ccccc1O | 1.5%
19 | CCn1nc(C(=O)NCC(c2cccs2)N2CCOCC2)c2ccccc2c1=O (stereo not drawn) | -2.4%
20 | C(=N\Nc1nc2ccccc2[nH]1)/c1ccccc1 | -71.3%
21 | CCn1c(Cc2ccccc2)nnc1SCC(=O)Nc1cc(C)on1 | 5%
22 | C/C(=N\N=c1/sc2ccccc2n1C)c1ccccn1 | -61.2%
23 | CC1CCc2nc(NC(=O)CCSc3ccccc3)sc2C1 (stereo not drawn) | -19.7%
24 | N=c1sccn1CC(=O)Nc1cccc(Oc2ccccc2)c1 | 16.7%
25 | COc1cc(=O)[nH]c(SCC(=O)Nc2ccc3ccccc3c2)n1 | -28.4%

Row | SMILES | inhibition
26 | CC1(C)CC(=O)/C(=C(\O)CCCN2C(=O)c3ccccc3C2=O)C(=NCCO)C1 | -17.2%
27 | Fc1ccc(Sc2ccccc2CNC2=NCCN2)cc1 | -4.9%
28 | O=C(Oc1ccc(Br)cc1C(=S)N1CCOCC1)c1ccc(F)cc1 | -9.9%
29 | O=Cc1ccc(OC(=O)CCCCC(=O)Oc2ccc(C=O)cc2)cc1 | 4.4%
30 | COc1ccc(CNCc2cccc(Oc3ccccc3)c2)cc1 | 65.8% (active)
31 | CCCCCCN1C2=NCCN2c2ccccc21 | -24.5%
32 | COc1cc(Br)c(CC(=O)O)cc1OC | 4%
33 | CCOC(=O)N1CCN(C(=O)C2CCC(=O)N2C(C)C)CC1 (stereo not drawn) | 3.6%
34 | O=C(CSc1nn(-c2ccccc2)c(=S)s1)NC(=O)NCc1ccco1 | 17.4%
35 | Cc1cccc(NC(=O)C2C3CCC4C(CCC32)C4(Cl)Cl)c1 (stereo not drawn) | -38.6%
36 | O=C(Nc1ccc(Cl)cc1)Nc1ccccc1Sc1ncc([N+](=O)[O-])s1 | -6.5%
37 | COc1ccc(-c2[nH]c(-c3ccc(C)cc3)nc2SCC(=O)Nc2nccs2)cc1 | -13.3%
38 | CCN1C(=O)/C(=C/c2nc3ccccc3c(=O)[nH]2)c2ccccc21 | 21.1%
39 | COc1ccc(/C=C/C(=O)O/N=C(\N)c2cccnc2)cc1OC | -10%
40 | CCOc1ccc(-c2c(C(=O)N/N=C/c3ccco3)nnn2-c2nonc2N)cc1 | -7.1%
41 | O=C(CSCc1ccccc1)Nc1ccc(F)c(F)c1 | -34.3%
42 | CCC(=O)NNC(=O)CCC(=O)Nc1ccc(C)cc1C | -21.4%
43 | CCSc1nnc(NC(=O)c2ccc(Br)s2)s1 | -37.5%
44 | COc1ccc(-c2nc(N3CCCC3)[nH]c(=O)c2C#N)cc1 | -42.4%
45 | O=C(O)c1ccc2nc(-c3ccccc3)sc2c1 | 26.5%
46 | COc1cccc(/C=N/Nc2ccccc2C(=O)O)c1O | -5.1%
47 | O=C(/C=C/c1cccc(C(F)(F)F)c1)Nc1cccc(C(F)(F)F)c1 | 75.5% (active)
48 | O=C(c1cnn(C(=O)c2cccc(S(=O)(=O)N3CCOCC3)c2)c1)c1ccccc1O | 9.5%
49 | COc1ccc(C2C(C#N)=C(N)Oc3n[nH]c(C)c32)cc1Cn1nc(C)c([N+](=O)[O-])c1C (stereo not drawn) | -12.1%
50 | Cc1nc2nc[nH]n2c(=O)c1CC(=O)O | 14.8%

Row | SMILES | inhibition
51 | Cc1ccc(NC(=S)N(Cc2ccc(Br)cc2)Cc2ccc(C(=O)O)cc2)cc1C | -22.8%
52 | Cc1nc(NCc2ccco2)c2c3c(sc2n1)CCC3 | -54.6%
53 | CCOCC(=O)Nc1c(C(=O)N2CCN(c3ncccn3)CC2)oc2ccccc12 | -37.9%
54 | CCCNC(=O)C/C(C)=N/NC(=O)COc1ccc(C)cc1Br | 83.4% (active)
55 | O=C(CSc1ncnc2[nH]ncc12)Nc1nc(-c2ccc(F)c(F)c2)cs1 | 46% (active)
56 | CCc1ccccc1NC(=O)c1cc(-c2ccc(OC)cc2)on1 | -2%
57 | CC(C)(C)c1cc(C(=S)N2CCN(CCO)CC2)cc(C(C)(C)C)c1O | 11.9%
58 | COc1ccc(/C=N/NC(=O)C2C(C=C(Cl)Cl)C2(C)C)c(OC)c1 (stereo not drawn) | -24.6%
59 | C=CCc1cc(Cl)ccc1OCCOCCNCCOC | -24.9%
60 | O=c1[nH]c(C2CCN(S(=O)(=O)c3ccc(C(F)(F)F)cc3)CC2)nc2c1nnn2Cc1ccccc1 | -8.3%
61 | [O-][n+]1cccc2c(Br)cc(Br)c(O)c21 | 86% (active)
62 | CN=C1SC(CC(=O)Nc2ccccc2F)C(=O)N1/N=C/c1ccc(O)c(OC)c1 (stereo not drawn) | 47.1% (active)
63 | CC1(C)CC(=O)c2sc(NS(=O)(=O)c3ccccc3)nc2C1 | -13.7%
64 | C/C(=N\NC(=O)c1ccc2ccccc2c1)c1cccs1 | -67.5%
65 | CC1CCc2cc(F)ccc2N1C(=O)CCl (stereo not drawn) | 66.7% (active)
66 | Nc1nc(SCC(=O)N2CCCCC2)[nH]c(=O)c1NC(=O)c1cccs1 | -15.7%
67 | CC(CCc1ccccc1)NC(=O)CN1CCSc2ccccc21 (stereo not drawn) | 8%
68 | COc1cc(-c2c(-c3cc(OC)c(OC)c(OC)c3)noc2C)ccc1F | -21.2%
69 | O=C(Cc1ccccc1F)Nc1nc(-c2cccnc2)cs1 | -9.2%
70 | c1ccc(CN2C3=NCCCN3c3ccccc32)cc1 | -21.5%
71 | O=S(=O)(Nc1ccc(N2CCOCC2)cc1)c1cccs1 | -20.1%
72 | Cc1nc2nc(-c3ccc(Cl)cc3)cn2nc1C | -11.9%
73 | Cc1ccc([N+](=O)[O-])cc1N(CC(=O)NCC1CCCO1)S(C)(=O)=O (stereo not drawn) | 60.2% (active)
74 | O=C(c1ccco1)N1CCN(c2ncnc3c2nnn3Cc2ccccc2Cl)CC1 | 11.1%
75 | O=C(Nc1nc2ccccc2[nH]1)c1ccc(Br)o1 | -21.2%

Row | SMILES | inhibition
76 | CCc1ccc(CN2CCC(C(=O)Nc3ccc(Oc4ccccc4)nc3)CC2)o1 | 32.5%
77 | COc1cc(N=CC2=C(O)c3ccccc3C2=O)cc(OC)c1 | -21.7%
78 | CCCCCCCC(=O)N/N=C(\C)c1cccnc1 | 7.8%
79 | O=C(CSc1ncn[nH]1)NCCCc1ccccc1 | -16.5%
80 | O=C(O)CSc1nnc(-c2ccc(Cl)cc2Cl)n1-c1ccc(Br)cc1 | 14.7%
81 | CCCCCCc1cc2cc(C(=O)Nc3ccccc3)c(=O)oc2cc1O | 34.1%
82 | CCOc1ccc(NC(=O)Nc2ccc(NC(C)=O)cc2)cc1 | -22.3%
83 | O=C1NC(=S)S/C1=C\c1ccc(SCc2ccccc2)o1 | 91.8% (active)
84 | O=C(NCCc1ccccc1)C(=O)N/N=C/c1ccccc1C(F)(F)F | -5.8%
85 | O=C(NNc1nc2c(F)cc(F)cc2s1)c1ccccc1 | -5.8%
86 | COc1ccc(N(CC(=O)Nc2ccc3c(c2)OCCO3)S(C)(=O)=O)c(OC)c1 | -7.6%
87 | CCN1CCN(CC(=O)c2c[nH]c3ccc(C)cc23)CC1 | -10.6%
88 | COC(=O)C1CCN(Cc2cn(-c3ccccc3)nc2-c2ccc3c(c2)OCO3)CC1 | -55.9%
89 | CC(C)(C)S(=O)(=O)/C(C#N)=N/Nc1ccc(Cl)cc1 | 4.5%
90 | COc1ccc(OCc2cc(C(=O)N3CCCCCCC3)no2)c(Cl)c1 | -23.7%
91 | Cc1cccc(Nc2ncnc(N)c2[N+](=O)[O-])n1 | 28.6%
92 | O=C(CSc1nnc(C2COc3ccccc3O2)o1)N1CCN(c2ccccc2)CC1 (stereo not drawn) | -24.7%
93 | COc1ccc(NC(=S)NC(NC(=O)CCl)C(Cl)(Cl)Cl)c([N+](=O)[O-])c1 (stereo not drawn) | 76.4% (active)
94 | Oc1cccc(/C=N/Nc2cccc3cccnc23)c1 | -66.8%
95 | CCCCn1c(NC(C)=O)c(C#N)c2nc3ccccc3nc21 | 22.5%
96 | O=C(CCCN1C(=O)/C(=C/c2cccs2)SC1=S)Nc1ccccn1 | 63.6% (active)
97 | CC(=O)c1ccc(NC(=O)Nc2ccc3c(c2)nc(C)n3C)cc1 | -18.8%
98 | CC(O)c1nc2ccccc2n1CC(=O)N1CCN(c2ccccc2)CC1 (stereo not drawn) | -27.8%
